Screens (PubChem BioAssay)
Most compounds without a hit are left out; they make up all but 1.7% or so of the library.
IL1B NFkB pot: enhances IL-1B driven NFkB nuclear translocation; activation, % at 2 µM; AID 819; HUVEC IL-1B NFkB p65 nuclear translocation imaging; 94,000 compounds, 0.3% hits;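 active means activation above 40%, about the mean plus 3 SD, also judged a hit on visual image review; inconclusive means activation above 40% but not a hit on visual review; inactive means activation not above 40% and no visual hit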;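 further: percent activation is computed from the nuclear over cytoplasmic p65 intensity ratio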
IL1B NFkB inh: blocks IL-1B driven NFkB nuclear translocation in HUVEC cells. 94,000 compounds, 0.43% hits. inhibition, % at 2 µM. HUVEC IL-1B NFkB p65 nuclear translocation imaging;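 active means inhibition above about 30% together with a positive call from visual inspection of the well image, limit read from the data; inconclusive means inhibition above a set limit but visual check negative; inactive means inhibition not above a set limit, visual check negative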;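 further: nuclear over cytoplasmic p65 intensity ratio measured by imaging; 0% = IL-1B stimulated DMSO wells and 100% = unstimulated DMSO wells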
HUVEC tox IL1B: toxic to HUVEC cells under IL-1B stimulation; HUVEC cell count loss, Hoechst imaging, IL-1B stimulated; cell count reduction, % at 2 µM; 94,000 compounds, 0.41% hits; AID 845;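 active means cell count reduction more than 3 SD above the screen-wide mean, cut at about 70% in these data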;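 further: normalized per plate to untreated control cells as the no-loss baseline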
TNFa cytotox: HUVEC cytotoxicity counter-screen, TNF alpha stimulated; HUVEC TNFalpha-stimulated, Hoechst cell count, imaging; cell count reduction, % at 2 µM; 93,000 compounds, 0.17% hits; AID 848;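 active means cell count reduction exceeding the screen mean by over 5 SD, scaled to untreated wells per plate, cut at about 78% in these data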;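 further: cells counted after 24 h of TNF alpha exposure following the 1 h pretreatment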
VCAM1 TNFa inh: reduces TNF alpha induced VCAM1 expression in HUVEC | HUVEC TNFa-induced VCAM-1 immunofluorescence, high-content imaging | inhibition, % at 2 µM | 95,000 compounds, 0.48% hits | AID 802;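 active means inhibition above the batch mean plus 3 SD, with images confirmed as a hit by eye, cut at about 37% in these data; inconclusive means inhibition above that limit but hit not confirmed in images; inactive means inhibition not above that limit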;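 further: 0% = TNF-stimulated DMSO wells and 100% = unstimulated control wells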
E-sel TNF inh: TNF alpha driven E-selectin expression inhibition; 120,000 compounds, 0.71% hits; HUVEC TNFa-induced E-selectin immunofluorescence, high content; inhibition, % at 2 µM; AID 1246;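 active means inhibition above the batch mean plus 3 SD, and confirmed as a hit on visual image review, cut at about 43% in these data; inconclusive means passes the inhibition cutoff but fails visual image review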;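 further: 0% = TNF-stimulated DMSO wells and 100% = unstimulated control wells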
Numbers without * were called inactive; ? = inconclusive; nt = no result shown.

SMILES | IL1B NFkB pot | IL1B NFkB inh | HUVEC tox IL1B | TNFa cytotox | VCAM1 TNFa inh | E-sel TNF inh
COc1cc2c3c(c1OC)-c1cc(O)ccc1CC3NCC2 (stereo not drawn) | 2 | -2 | 1 | 66 | 44* | -1
CN1CCc2nc3sc(C#N)c(N)c3c(-c3cccs3)c2C1 | -2 | 2 | 20 | 74 | 90* | nt
COC(=O)C[C@]1(C(=O)OC)CN(C#N)N(c2ccc(Cl)cc2)C12c1ccccc1-c1ccccc12 | -26 | 26 | -123 | nt | 100* | 89*
CCCCc1ncc(CN2CCCC(C(=O)c3ccc(SC)cc3)C2)[nH]1 (stereo not drawn) | nt | nt | nt | nt | nt | -8
CC(=O)OC1N=C(c2ccccc2)c2cc(C)ccc2NC1=O (stereo not drawn) | 19 | -19 | -21 | -6 | -2 | -9
CN(C)C(=S)SSC(=S)N(C)C | nt | nt | nt | nt | nt | 86*
O=C1NC(=O)N(Cc2ccco2)C(=O)/C1=C/c1cccn1CCOc1ccccc1Cl | nt | nt | nt | nt | nt | -11
Cn1c(O)c(C(c2ccccn2)c2c(O)n(C)c(=S)[nH]c2=O)c(=O)[nH]c1=S | 3 | -3 | 91* | 5 | 1 | 2
CNC(=O)Oc1ccc2c(c1)C(=O)c1ccccc1CO2 | -5 | 5 | 8 | -6 | 2 | -7
COP(=O)(OC)/C(C=O)=N/Nc1ccc([N+](=O)[O-])cc1 | nt | nt | nt | nt | nt | -8
CN1CCc2nc(N)c(C#N)c(-c3ccccc3)c2C1 | -6 | 6 | -31 | -21 | 15 | 33
COc1ccc(-c2nc(CSCC(=O)N3CCC4(CC3)OCCO4)c(C)o2)cc1OC | ? | -40 | -51 | -37 | -1 | nt
CCN1CCN(Cc2ccccc2C)CC1 | nt | nt | nt | nt | nt | 95*
CN1C2CCC1/C(=C/c1ccccn1)C(=O)/C2=C\c1ccccn1 | nt | nt | nt | nt | nt | 96*
Cc1c(N=Cc2c(O)n(Cc3ccccc3)c(=O)[nH]c2=O)c(=O)n(-c2ccccc2)n1C | nt | nt | nt | nt | nt | 5
CCOC(=O)N(c1ccccc1)P1(=S)OCCO1 | -2 | 2 | -12 | 0 | 1 | 79*
CCN1CCN(Cc2ccc(C)cc2C)CC1 | nt | nt | nt | nt | nt | 4
CCN1CCC2(CC1)NC(CO)(CO)CO2 | 9 | -10 | -33 | -16 | 18 | -11
CN1C(=O)C(C2(C#N)CCCCC2)C(=O)N(C)C1=O | 49* | -48 | 3 | -10 | 17 | -8
Cc1cc(C=C2C(=O)N(C)C(=S)N(C)C2=O)c(C)n1-c1cccnc1 | nt | nt | nt | nt | nt | -3
O=C(CCCOc1ccc(Cl)cc1Cl)N1CCC2(CC1)OCCO2 | -97 | 97* | 85* | -5 | 16 | 4
CCOC(=O)N(c1ccccc1)P1(=S)OCC(C)O1 (stereo not drawn) | 6 | -6 | 13 | -6 | -12 | nt
C=CCN1C(=O)NC(=O)/C(=C/c2cccn2C)C1=O | -41 | 41* | 2 | -38 | -24 | 17
CC(C)CCNC(=O)c1cc(C(=O)c2cc(Br)ccc2O)cn(CCC(C)C)c1=O | nt | nt | nt | nt | nt | 42
Cc1oc(-c2cccs2)nc1CSCC(=O)N1CCC2(CC1)OCCO2 | nt | nt | nt | -11 | 9 | 67*
SMILES | IL1B NFkB pot | IL1B NFkB inh | HUVEC tox IL1B | TNFa cytotox | VCAM1 TNFa inh | E-sel TNF inh
CC(=O)Nc1nc(CCl)cs1 | nt | nt | nt | nt | nt | -18
Cn1cccc1/C=C1/C(=O)NC(=O)N(Cc2ccccc2)C1=O | nt | nt | nt | nt | nt | 61*
CCN1CCN(Cc2ccc(C)cc2)CC1 | nt | nt | nt | nt | nt | 95*
CCN1CCC2(CCNC2)C1 (stereo not drawn) | 26 | -26 | -6 | -17 | -2 | 98*
CN1C(=O)N(C)C(=O)C2(Cc3ccccc3N3CCOCC32)C1=O (stereo not drawn) | 11 | -11 | 14 | 32 | 66* | 12
c1ccc(C2=NP(N3CCOCC3)(N3CCOCC3)=NC(N3CCOCC3)=N2)cc1 | -3 | 3 | -4 | -31 | 5 | -15
CCCCn1c(O)c(C=Nc2c(C)n(C)n(-c3ccccc3)c2=O)c(=O)[nH]c1=O | 48* | -48 | -46 | -5 | 6 | -4
O=S1(=O)CCN(CCc2c[nH]c3ccccc23)CC1 | nt | nt | nt | nt | nt | 100*
CCCCCCn1c(O)c(C=NC2CCN(Cc3ccccc3)CC2)c(=O)[nH]c1=O | -3 | 3 | 19 | -12 | 5 | 7
Cc1ccc(N2C(=O)NC(=O)C3(Cc4ccccc4N4CCN(c5ccccc5)CC43)C2=O)cc1 (stereo not drawn) | 0 | 0 | 14 | -6 | 11 | -29
CC12CN3CC(C)(CN(C1)C3c1cccs1)C2O (stereo not drawn) | -2 | 2 | 13 | -8 | 13 | 9
